Rows were chosen to be rich in hits. Some 4.6% of all compounds tested hit in one or more screens of this group.
D1 agonist – agonists of human D1 dopamine receptor. activation, % at 2 µM. HEK293 T-REx D1 cells, calcium flux, agonist mode. 1% of 360,000 active; further: 0% is about no effect
Target sequence (P21728 whole entry, looked up): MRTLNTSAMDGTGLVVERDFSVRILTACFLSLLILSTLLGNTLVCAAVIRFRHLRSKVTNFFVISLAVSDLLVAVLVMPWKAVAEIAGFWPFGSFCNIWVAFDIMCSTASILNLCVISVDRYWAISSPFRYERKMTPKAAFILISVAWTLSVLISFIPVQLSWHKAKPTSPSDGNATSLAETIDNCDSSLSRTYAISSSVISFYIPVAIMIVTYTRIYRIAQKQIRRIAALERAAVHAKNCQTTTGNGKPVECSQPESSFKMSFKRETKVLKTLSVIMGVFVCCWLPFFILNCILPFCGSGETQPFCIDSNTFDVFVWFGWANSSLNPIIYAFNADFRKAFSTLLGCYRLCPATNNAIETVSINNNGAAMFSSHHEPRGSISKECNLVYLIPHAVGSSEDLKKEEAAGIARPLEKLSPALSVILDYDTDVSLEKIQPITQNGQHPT
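Inducible HEK293 T-REx D1 cells, force-coupled to calcium signalling, were plated at 4000 cells/well with tetracycline and held overnight at 30 C. After no-wash calcium dye loading, compound-evoked calcium rise over 180 s flagged agonists.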
D1 PAM – potentiators of human D1 dopamine receptor; P21728; HEK293 TREx D1 cells, calcium flux, dopamine EC20 potentiation; potentiation, % at 10 µM; 0.036% of 360,000 active; in the data active means potentiation above about 30%; further: 0% is about no effect
TRHR enhancer – allosterically enhances the human TRH receptor; 0.66% of 360,000 active; enhancement, % at 2 µM; P34981; TRHR cells, fluo-8 calcium fluorescence, EC20 TRH enhancement; in the data active means enhancement above about 30%; further: 0% is about no effect
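TRHR-expressing cells loaded with fluo-8 calcium dye were read kinetically (ex 480/em 530) during compound addition, then stimulated with an EC20 of TRH (10 nM final). Enhancement of the Gq-mediated intracellular calcium response was scored.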
D1 antagonist – antagonists of human D1 dopamine receptor | P21728 | HEK293 TREx D1 cells, calcium flux, dopamine EC80; hits give low values | activity change, negative = inhibition, % at 10 µM | 3.2% of 360,000 active | AID 504652; in the data active means activity change below about -30%; further: on the % scale 0 is the no-effect control and ±100 the full control effect
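Tetracycline-induced HEK293 Trex D1 cells, force-coupled to calcium, dye-loaded; compounds added and read 180 s, then EC80 dopamine added and calcium flux tracked kinetically another 180 s.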
TRHR ag – activates the human TRH receptor; activation, % at 2 µM; TRHR cells, calcium flux fluo-8, FDSS agonist mode; 0.18% of 360,000 active; P34981; further: 0% is about no effect
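TRHR-expressing cells loaded with fluo-8 calcium dye; 23 nL library compound pin-transferred, kinetic FDSS fluorescence (Ex 480/Em 530) recorded about 180 s for agonist-induced calcium release, before a 10 nM TRH EC20 addition for potentiator mode.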
* hit, by the source's call; · = not tested or not shown. Unless noted, no stated cut-off is given here; in the data, active means activation above about 30%; inactive means the rest.

SMILES | D1 agonist | D1 PAM | TRHR enhancer | D1 antagonist | TRHR ag
Oc1[nH]c2ccccc2c1N=Nc1ccccc1 | 11 | 5 | 4 | 58 | 2
Cn1cc(Br)c(C(=O)N/N=C/c2cc3c(cc2Cl)OCO3)n1 | 4 | -4 | -8 | 1 | 24
CCCN1CCN(C(=O)c2noc3c2COc2ccc(C)cc2-3)CC1 | 15 | -3 | -1 | -27 | 0
O=C(NC1CC2CCCC(C1)N2Cc1ccc(F)cc1)c1ccc(F)cc1 (stereo unspecified) | 4 | -9 | -1 | -68* | 0
CSCC(C)N1CCC(Oc2cccc(C(=O)NCc3ccccn3)c2)CC1 (stereo unspecified) | 4 | -11 | 1 | -63* | 0
NC(=O)c1c(NC(=O)C2CCCO2)sc2c1CCCC2 (stereo unspecified) | 0 | -6 | 10 | -15 | 1
CCCN(Cc1nnc(-c2ccccc2Cl)o1)C(=O)c1cc2ccccc2o1 | 12 | -4 | -14 | -31* | -1
COCCNC(=S)N/N=C(\C)c1ccc(O)cc1 | 4 | -5 | -5 | -15 | -1
CCc1ccccc1NC(=O)C1CCCN(c2nnc(-n3c(C)ccc3C)s2)C1 (stereo unspecified) | 0 | -1 | -5 | 5 | -2
CCCSCCCNC(=O)CN1C(=O)COc2ccc(S(=O)(=O)N3CCC(C)CC3)cc21 | 3 | -2 | -5 | 5 | -2
COc1ccc(S(=O)(=O)NCCc2cn3ccsc3n2)cc1OC | 0 | -3 | 0 | 6 | 0
O=C(CCCCn1c(=O)[nH]c2ccsc2c1=O)N1CCN(c2cccc(C(F)(F)F)c2)CC1 | 2 | -1 | 3 | -11 | 0
O=C(Nc1ccc(F)c(Cl)c1)Nc1csc2ccccc12 | 14 | -10 | -10 | -33* | 0
O=C(NCC1CCCO1)C(c1ccncc1)N(Cc1cccs1)C(=O)CN1C(=O)c2ccccc2S1(=O)=O (stereo unspecified) | 42* | 7 | 5 | 0 | 0
Cc1ccccc1CS(=O)(=O)c1cn(CC(=O)N2CCC(C)CC2)c2ccccc12 | 1 | -5 | -10 | -65* | 1
COc1ccc(-c2c(-c3cc(OC)cc(OC)c3)n(C)c3ccc(Br)cc23)cc1 | 0 | 0 | 6 | -20 | 0
Cc1cc(C)nc(Nc2nc3ccccc3o2)n1 | 5 | -14 | -1 | -31* | 1
Cc1ccc(CNC(=O)CCc2nnc3n(C)c(=O)c4sccc4n23)cc1 | 0 | 2 | -3 | -6 | 1
CC(C)(C)OC(=O)N1CCC(c2c(C(=O)NCCN3CCC(Cc4ccccc4)CC3)cnn2-c2ccccc2)CC1 | 56* | -3 | 3 | -7 | 3
CCN(CC)S(=O)(=O)c1ccc(S(=O)(=O)N2CCCC2)cc1 | 3 | 7 | 38* | -2 | 0
CCOc1ccc(NC(=O)CCS(=O)(=O)c2cc3c4c(c2)CCN4C(=O)CC3)cc1 | 1 | -2 | 0 | 11 | 0
CCOCCCn1c(SCC(=O)Nc2ccc(OC)cc2OC)nc2ccccc2c1=O | -2 | 3 | 20 | 14 | 0
C#CCOCCOCCOCCNc1nc(N2CCN(C(=O)CCCCCCCCCCNC(=O)[C@H]([C@@H](C)CC)n3cc(CCCCN=C(N)N)nn3)CC2)nc(N2CCN(C(=O)CCCCCCCCCCNC(=O)[C@H](CCCN=C(N)N)n3cc(C[C@@H](C)CC)nn3)CC2)n1 | 2 | -10 | -1 | 18 | 0
Cc1cc[n+](-c2[nH]c(=O)sc2/C=N/NC([S-])=Nc2ccccc2)cc1C | 6 | -7 | 3 | 8 | 4
Cc1ccc(S(=O)(=O)N2CCc3cc(C(=O)Nc4c(C)cccc4C(C)C)ccc32)cc1 | 2 | 0 | 0 | -2 | 1
SMILES | D1 agonist | D1 PAM | TRHR enhancer | D1 antagonist | TRHR ag
CCCCCCOC(=O)C[N+](C)(C)CCOC1CC2CCC1(C)C2(C)C (stereo unspecified) | 92* | 0 | -1 | 6 | -1
Cc1ccc(OCC(=O)NCC(c2ccc(Cl)cc2)N2CCCCC2)cc1 (stereo unspecified) | 0 | 1 | -2 | 6 | 0
CC1CCN(CCCCOc2ccccc2-c2ccccc2)CC1 | 20 | -6 | 5 | -59* | 1
CC(=O)Nc1ccc2[nH]c3ccccc3c2c1 | -2 | 1 | -2 | 5 | 0
Cc1ccc(NC(=O)CSc2n[nH]c(-c3cccnc3)n2)c(Br)c1 | 7 | · | 4 | -32* | -1
COc1ccc(-c2sc(NC(C)=O)nc2-c2ccccc2)cc1 | 0 | -11 | -1 | -17 | 0
CC1c2cc3c(cc2CCN1C(=O)c1ccc(Br)cc1)OCCCO3 (stereo unspecified) | 1 | -9 | -8 | -47* | 0
COc1ccccc1N1CCN(CCCn2c(=S)[nH]c3ccccc3c2=O)CC1 | 0 | -8 | 4 | -88* | -1
COc1ccc(CCNC(=O)CCC(=O)N2CC(C)Oc3ccc(Cl)cc32)cc1OC (stereo unspecified) | -1 | -8 | 1 | -58* | -1
Cc1cc(/C=C2\SC(=S)NC2=O)c(C)[nH]1 | 33* | 6 | -1 | 8 | 11
O=Cc1c(NCc2ccc(F)cc2)c2ccccc2[nH]c1=O | 4 | -9 | -8 | -36* | 0
Cc1ccc(C)n1-c1ccc(C(=O)NCc2ccncc2)cc1 | 5 | -5 | 31* | 8 | 2
CCOC(=O)c1c(-c2ccc3ccccc3c2)csc1NC(=O)CCCC(=O)O | 18 | -7 | 2 | -56* | 1
Cc1ccc2nc(NCc3ccccc3)c(C=NCc3ccccc3)c(=O)n2c1 | 23 | -2 | 0 | 3 | 1
O=C(Nc1cccc(C(=O)N2CCN(c3ccc(F)cc3)CC2)c1)c1nsc2ccccc12 | 0 | -3 | 1 | -4 | 0
c1ccc(CSc2nc3ncccc3[nH]2)cc1 | -1 | -1 | 10 | 1 | 0
CC(C)(C)c1ccc(C(=O)N2CCC(c3noc(-c4ccc(S(=O)(=O)N5CCCC5)cc4)n3)CC2)cc1 | 0 | 3 | 0 | 10 | 2
Cc1ccc(C)c(N(C)C(=O)C2CCN(S(=O)(=O)c3cccc4nsnc34)CC2)c1 | -2 | 1 | -13 | -6 | 0
Cc1cc(C)cc(NS(=O)(=O)c2c(C)nc3scc(C)n3c2=O)c1 | 9 | -3 | -1 | 2 | -1
CCCCOC(=O)c1c(C)oc2c1cc(NS(=O)(=O)c1cc(OC)ccc1OC)c1ccccc12 | 1 | -2 | -2 | -2 | 0
CCCc1ccc(OCC(=O)Nc2sc3c(c2C(=O)OC)CCCCC3)cc1 | -1 | 0 | -3 | 6 | -1
O=C(NN1CCCCC1)c1cccc(COc2ccc(Cl)cc2)c1 | 5 | -3 | 2 | -31* | 1
COc1ccc(NC(=S)NC(=O)Cc2ccccc2)c(OC)c1 | 16 | 3 | 2 | 11 | 2
O=C(Nc1ccccc1)Nc1ccc2nnsc2c1 | 33* | -2 | -7 | -19 | 3
N#CCCN(Cc1cccnc1)S(=O)(=O)c1ccc2ccccc2c1 | 0 | 0 | 2 | -37* | -1
